Screens as filed in PubChem BioAssay.
PPC-1+TRAIL kill – compounds killing PPC-1 cancer cells with TRAIL present (potentiator screen, no TRAIL-free arm) | PPC-1 cells + TRAIL, ATPLite viability luminescence | AID 1443 | 0.41% of 220,000 active | cell killing (% activity), % at 4 µM or 5 µM;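 active = cell killing above 50% in the first pass at 4 µM, then a duplicate retest at 5 µM averaging 50% or more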;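 note: plate controls were cells with TRAIL plus DMSO for no effect and medium-only wells lacking cells for full effect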
C8 TRAIL sens – sensitizes caspase-8 expressing cells to TRAIL. NB7+C8 cells + TRAIL, ATPlite viability luminescence. inhibition (viability loss, TRAIL sensitization), % at 10 µM. 1% of 360,000 active. AID 624354;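 active = compounds causing at least 50% loss of cell viability in the single-dose screen, relative to plate controls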
SENP6 block – inhibitors of human SENP6 protease; Q9GZR1; Recombinant SENP6 catalytic domain, aminoluciferin luminescence; inhibition, % at 10 µM; 1.8% of 330,000 active; AID 2599;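 active = inhibition above about 50% at the single tested dose, limit read from the data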;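 note: plate controls were DMSO wells with enzyme for no effect and DMSO wells lacking enzyme for full effect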
SENP7 block – SENP7 protease inhibition; recombinant SENP7, Z-RLRGG-aminoluciferin luminescence, 40 min; AID 434973; 1.5% of 330,000 active; Q9BQF6; inhibition, % at 5 µM;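 active = inhibition above about 50% at the single test dose, limit read from the data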;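 note: plate controls were DMSO with enzyme for no effect and no enzyme buffer wells for full effect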
Target sequence (Q9BQF6 706-1050 limits assumed): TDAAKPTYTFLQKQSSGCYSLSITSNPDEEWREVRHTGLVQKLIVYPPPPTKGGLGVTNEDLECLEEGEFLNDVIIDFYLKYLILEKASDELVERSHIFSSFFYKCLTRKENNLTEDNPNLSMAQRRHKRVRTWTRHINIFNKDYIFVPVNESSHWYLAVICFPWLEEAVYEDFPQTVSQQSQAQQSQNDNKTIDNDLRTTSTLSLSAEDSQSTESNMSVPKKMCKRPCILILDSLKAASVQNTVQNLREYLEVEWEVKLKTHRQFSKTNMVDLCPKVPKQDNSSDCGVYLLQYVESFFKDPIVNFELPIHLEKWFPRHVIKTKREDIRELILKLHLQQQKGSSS
SENP8 block-1 – SENP8 (human) protease inhibition | recombinant SENP8, Nedd8 substrate fluorescence | inhibition, % at 20 µM | 0.64% of 360,000 active; in the data active = inhibition mostly above about 40%, no sharp cut-off; inactive = mostly below about 27%
SENP8 block-2 – inhibitors of human SENP8 protease; Q96LD8; purified SENP8, Z-RLRGG-aminoluciferin cleavage, luminescence; inhibition, % at 10 µM; 1.2% of 330,000 active; AID 2540; in the data active = inhibition above about 50%
SENP8 confirm – confirmation of human SENP8 protease inhibitors. shares compounds with SENP7 block. Recombinant SENP8, Z-RLRGG-aminoluciferin luminescence, 60 min. inhibition, % at 12.5 µM. 40% of 6,200 active;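 active = mean inhibition across replicates above about 50%, limit read from the data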
SENP6 confirm – confirmation of human SENP6 protease inhibitors; shares compounds with SENP7 block; recombinant SENP6, Z-RLRGG-aminoluciferin luminescence; inhibition, % at 12.5 µM; 58% of 6,200 active; AID 488915
SENP7 conf – confirmation of human SENP7 protease inhibitors; 69% of 6,200 active; AID 488917; recombinant SENP7, Z-RLRGG-aminoluciferin luminescence, 40 min; inhibition, % at 12.5 µM; shares compounds with SENP7 block
Casp3 select – caspase-3 inhibition (SENP selectivity assay); inhibition, % at 12.5 µM; 60% of 6,200 active; purified caspase-3, Z-DEVD-aminoluciferin luminescence, 60 min; shares compounds with SENP7 block;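 active = mean inhibition above about 50%, limit read from the data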;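 note: plate controls were enzyme with DMSO for no effect and wells without caspase-3 for full effect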
SENP luc ctr – luminescence interference (SENP counter-screen); shares compounds with SENP7 block; Pre-incubated SENP8/Z-RLRGG-aminoluciferin, luciferase luminescence interference; inhibition, % at 12.5 µM; 39% of 6,200 active; AID 488919;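 active = mean inhibition above about 50% when retested at one dose, limit read from the data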;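 note: plate controls were DMSO wells with completed reaction for no effect and substrate without enzyme for full effect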
The depositor's hits bear a star; · = not tested or not shown. Sampled rows, rich in hits. Any-hit rate of the full collection: about 3%.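 Rule for the calls, unless noted: active = mean inhibition above about 50% in the one-dose retest (limit read from the data); inactive = the rest.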

SMILES | PPC-1+TRAIL kill | C8 TRAIL sens | SENP6 block | SENP7 block | SENP8 block-1 | SENP8 block-2 | SENP8 confirm | SENP6 confirm | SENP7 conf | Casp3 select | SENP luc ctr
COc1ccc(NC(=O)c2ccc(N3CCCC3=O)cc2)cc1Cl | · | 10 | 24 | 54* | 5 | -8 | -6 | -1 | 4 | 6 | 0
O=C1CCC(C(=O)Nc2cccc(S(=O)(=O)Nc3ccccc3F)c2)=NN1 | · | -10 | -4 | -9 | 24 | 3 | · | · | · | · | ·
COc1ccc2cc1Oc1ccc(cc1)C[C@H]1c3cc(c(OC)cc3CCN1C)Oc1c(OC)c(OC)cc3c1[C@@H](C2)N(C)CC3 | · | -4 | 58* | 27 | 76* | 34 | 10 | 2 | 0 | 5 | 0
O=C1c2ccccc2C(=O)c2c1cccc2-n1nnc2ccccc21 | 30 | 17 | -11 | 5 | 32 | 0 | · | · | · | · | ·
O=c1c2ccccc2oc2ccc(C#CC3(O)CCCCC3)cc12 | · | 87* | 94* | 89* | -215 | 92* | 92* | 94* | 99* | 83* | 68*
COc1ccc(C(=O)N/N=C/C(=O)c2ccccc2)cc1 | · | 10 | 80* | 84* | 6 | 58* | 32 | 72* | 92* | 79* | 30
O=C(Nc1ccc(-c2nc3ccccc3[nH]2)cc1)c1ccco1 | 33 | 40 | 91* | 86* | -69 | 84* | 87* | 87* | 96* | 88* | 65*
O=C(COC(=O)c1ccc[n+]([O-])c1)Nc1ccc([N+](=O)[O-])cc1Cl | · | 3 | -6 | 7 | 14 | -7 | · | · | · | · | ·
O=C(OCc1nc2ccccc2s1)c1cccs1 | 34 | 24 | 74* | 28 | -10 | 36 | 63* | 70* | 84* | 45 | 64*
COCOc1ccc(-c2ncc(OC)nc2NC(=O)c2cc(C)oc2C)cc1 | · | 5 | · | · | -260 | · | · | · | · | · | ·
O=C(Oc1ccc2ccccc2c1Cl)N1CCCCCC1 | 17 | 53* | 76* | 53* | 20 | 54* | 71* | 70* | 87* | 45 | 37
Nc1c(C(=O)Nc2cccc(C(=O)O)c2)sc2nc3c(cc12)CCCC3 | · | 82* | 71* | 25 | -294 | 47 | 74* | 68* | 88* | 18 | 43
Cc1cccc(NC(=O)c2ccc(C3SCC(=O)N3CCc3ccccc3)cc2)c1C (centres undefined) | 34 | 16 | -10 | -11 | 18 | -9 | · | · | · | · | ·
CSc1ccccc1OCc1cc(C(=O)NCCc2nc(C)cc(C)n2)no1 | · | -4 | 3 | 10 | 14 | -13 | · | · | · | · | ·
Cc1cccc(C(=O)O/N=C(\N)c2ccccn2)c1 | · | 87* | 97* | 98* | 11 | 91* | 94* | 95* | 100* | 96* | 93*
COCCN(C(=O)COC(=O)COc1ccc(Cl)c(C)c1)c1c(N)n(Cc2ccccc2)c(=O)[nH]c1=O | · | -4 | 2 | 0 | -7 | -2 | · | · | · | · | ·
O=C(NCCN1CCOCC1)c1cccc(S(=O)(=O)N(Cc2ccccc2)c2ccccc2)c1 | · | 1 | 1 | -6 | 10 | -5 | · | · | · | · | ·
CC1CN(C(=O)c2cc(S(=O)(=O)N(C)c3ccc(F)cc3)ccc2Cl)CC(C)O1 (centres undefined) | · | -12 | -19 | -16 | 4 | -1 | · | · | · | · | ·
O=C(Nc1ccccc1)OCC1CCCN2CCCCC12 (centres undefined) | 26 | 7 | -9 | -5 | 29 | -8 | · | · | · | · | ·
Oc1sc(C=Nc2ccccc2)c2ccccc12 | 23 | -5 | 28 | 60* | -252 | 62* | 81* | 83* | 96* | 53* | 82*
CCOC(=O)c1ccc(COC(=O)c2ccc(-c3nnc(-c4ccccc4)o3)cc2)o1 | · | -7 | 53* | 3 | -161 | 25 | 24 | 20 | 22 | 59* | 51*
